Columns and labels:
Test in all cases: DAPPL (digital affinity profiling via proximity ligation, sequencing); 10 mM Tris-HCl pH 7.5, 50 mM NaCl, 1 mM DTT, 4% glycerol, room temperature, 30 min; GST-TFs on glutathione beads, 16-mer random dsDNA library, 0.1% formaldehyde crosslink after washing; high values mean tight binding
Details in all cases: protein: recombinant; tags: N-terminal GST; dsDNA, one strand shown
ERF = biological target: T1, ERF (Homo sapiens, UniProt P50548 1-548)
T1 sequence: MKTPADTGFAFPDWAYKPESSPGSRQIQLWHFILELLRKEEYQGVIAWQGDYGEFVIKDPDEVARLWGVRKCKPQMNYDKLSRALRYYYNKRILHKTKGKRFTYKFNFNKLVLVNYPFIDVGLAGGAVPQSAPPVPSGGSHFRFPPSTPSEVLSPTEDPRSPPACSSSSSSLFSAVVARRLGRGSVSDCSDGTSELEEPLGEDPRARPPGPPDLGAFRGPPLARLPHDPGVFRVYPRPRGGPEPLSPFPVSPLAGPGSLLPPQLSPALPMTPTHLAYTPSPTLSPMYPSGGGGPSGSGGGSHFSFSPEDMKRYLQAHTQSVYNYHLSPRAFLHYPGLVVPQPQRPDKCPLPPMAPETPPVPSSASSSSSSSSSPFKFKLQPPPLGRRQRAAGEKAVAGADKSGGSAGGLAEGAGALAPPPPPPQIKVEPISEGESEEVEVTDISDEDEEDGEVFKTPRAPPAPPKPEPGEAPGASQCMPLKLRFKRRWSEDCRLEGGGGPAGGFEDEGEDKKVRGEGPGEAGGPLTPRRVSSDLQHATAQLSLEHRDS
Method in brief: (§1)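 Yeast served to express human transcription factors as GST fusions, which were then captured on glutathione beads and labelled with DNA barcodes. Pooled with a tag-only sample, they were incubated with 200 nmole of a 16-mer random double-stranded DNA library for 30 min at room temperature in Tris/NaCl/DTT/glycerol buffer, washed, crosslinked with 0.1% formaldehyde, ligated by proximity, amplified by PCR and sequenced. Dividing each hexamer's read frequency for a factor by its frequency for the tag-only sample gives the binding signal.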

ETV3L = biological target: T2, ETV3L (Homo sapiens, UniProt Q6ZN32 1-361)
T2 sequence: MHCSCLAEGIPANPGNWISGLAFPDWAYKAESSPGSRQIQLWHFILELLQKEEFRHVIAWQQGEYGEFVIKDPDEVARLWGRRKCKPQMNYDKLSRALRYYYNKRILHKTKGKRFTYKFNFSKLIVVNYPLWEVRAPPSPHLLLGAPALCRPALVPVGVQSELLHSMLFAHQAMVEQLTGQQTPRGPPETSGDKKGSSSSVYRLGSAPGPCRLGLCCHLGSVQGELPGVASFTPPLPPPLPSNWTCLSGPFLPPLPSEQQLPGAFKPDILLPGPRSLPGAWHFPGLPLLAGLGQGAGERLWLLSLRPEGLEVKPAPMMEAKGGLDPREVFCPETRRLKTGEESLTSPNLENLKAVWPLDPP
Method in brief: as §1

ETS2 = biological target: T3, ETS2 (Homo sapiens, UniProt P15036 1-469)
T3 sequence: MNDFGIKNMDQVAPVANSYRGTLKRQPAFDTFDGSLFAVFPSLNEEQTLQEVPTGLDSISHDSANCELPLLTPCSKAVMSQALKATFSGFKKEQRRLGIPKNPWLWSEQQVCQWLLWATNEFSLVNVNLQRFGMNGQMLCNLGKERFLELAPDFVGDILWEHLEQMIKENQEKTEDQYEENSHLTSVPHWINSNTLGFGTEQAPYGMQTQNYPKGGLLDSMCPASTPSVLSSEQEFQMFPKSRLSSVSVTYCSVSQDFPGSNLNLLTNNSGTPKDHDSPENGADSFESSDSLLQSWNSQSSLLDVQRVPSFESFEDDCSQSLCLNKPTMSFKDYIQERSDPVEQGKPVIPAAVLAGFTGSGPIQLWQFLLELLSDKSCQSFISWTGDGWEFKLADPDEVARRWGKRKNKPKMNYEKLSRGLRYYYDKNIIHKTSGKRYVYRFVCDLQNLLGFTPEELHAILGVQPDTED
Method in brief: as §1

SPDEF = biological target: T4, SPDEF (Homo sapiens, UniProt O95238 1-335)
T4 sequence: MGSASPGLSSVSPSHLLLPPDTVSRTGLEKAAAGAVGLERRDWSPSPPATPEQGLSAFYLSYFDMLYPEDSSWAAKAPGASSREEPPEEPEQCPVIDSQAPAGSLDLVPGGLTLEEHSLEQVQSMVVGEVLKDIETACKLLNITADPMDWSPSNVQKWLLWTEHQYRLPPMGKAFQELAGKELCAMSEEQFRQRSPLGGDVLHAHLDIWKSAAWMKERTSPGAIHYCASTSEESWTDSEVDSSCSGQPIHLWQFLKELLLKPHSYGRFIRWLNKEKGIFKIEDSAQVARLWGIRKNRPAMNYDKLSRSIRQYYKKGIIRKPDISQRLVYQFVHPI
Method in brief: as §1

ETV7 = biological target: T5, ETV7 (Homo sapiens, UniProt Q9Y603 1-341)
T5 sequence: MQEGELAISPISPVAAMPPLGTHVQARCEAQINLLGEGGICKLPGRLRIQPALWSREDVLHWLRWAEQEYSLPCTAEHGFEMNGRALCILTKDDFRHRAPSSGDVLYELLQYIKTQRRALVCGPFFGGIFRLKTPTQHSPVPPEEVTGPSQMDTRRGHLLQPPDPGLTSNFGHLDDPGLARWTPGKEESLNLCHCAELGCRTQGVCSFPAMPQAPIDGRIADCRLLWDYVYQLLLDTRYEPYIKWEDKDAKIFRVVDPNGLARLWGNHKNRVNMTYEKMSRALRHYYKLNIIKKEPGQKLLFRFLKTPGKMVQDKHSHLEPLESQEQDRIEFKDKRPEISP
Method in brief: as §1

ELF5 = biological target: T6, ELF5 (Homo sapiens, UniProt Q9UKW6-2 1-255)
T6 sequence: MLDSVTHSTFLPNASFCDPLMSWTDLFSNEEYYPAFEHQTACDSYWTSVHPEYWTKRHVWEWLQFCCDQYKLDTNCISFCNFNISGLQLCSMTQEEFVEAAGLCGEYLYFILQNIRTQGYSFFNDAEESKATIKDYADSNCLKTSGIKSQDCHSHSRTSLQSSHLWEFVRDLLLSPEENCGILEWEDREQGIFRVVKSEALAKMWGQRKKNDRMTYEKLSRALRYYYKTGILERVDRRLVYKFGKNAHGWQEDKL
Method in brief: as §1

ETV3 = biological target: T7, ETV3 (Homo sapiens, UniProt P41162-2 1-143)
T7 sequence: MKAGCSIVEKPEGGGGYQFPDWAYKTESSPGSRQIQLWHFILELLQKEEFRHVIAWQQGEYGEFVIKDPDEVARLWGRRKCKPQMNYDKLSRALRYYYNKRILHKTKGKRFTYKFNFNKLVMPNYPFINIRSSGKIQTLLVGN
Method in brief: as §1

ETV6 = ETV6 (Homo sapiens, UniProt P41212 1-452)
Method in brief: as §1

Chain of ETV6 (P41212 whole entry): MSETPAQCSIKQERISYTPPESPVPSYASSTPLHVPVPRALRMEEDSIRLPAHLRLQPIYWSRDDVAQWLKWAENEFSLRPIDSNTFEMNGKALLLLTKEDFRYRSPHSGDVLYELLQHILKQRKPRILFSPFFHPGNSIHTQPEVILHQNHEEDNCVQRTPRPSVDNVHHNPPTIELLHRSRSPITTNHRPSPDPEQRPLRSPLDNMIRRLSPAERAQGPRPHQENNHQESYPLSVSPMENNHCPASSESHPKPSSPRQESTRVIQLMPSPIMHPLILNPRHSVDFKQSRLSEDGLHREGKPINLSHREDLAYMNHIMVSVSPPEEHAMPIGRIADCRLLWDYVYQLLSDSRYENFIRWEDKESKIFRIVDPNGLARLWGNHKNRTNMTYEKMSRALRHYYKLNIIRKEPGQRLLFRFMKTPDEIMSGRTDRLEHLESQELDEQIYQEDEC

**Q.** What does the source list for AACTCC?
**A.** binding signal (ERF): 1.36 fold enrichment (6-mer frequency, TF over GST control); binding signal (ETV3L): 1.27 fold enrichment (6-mer frequency, TF over GST control); binding signal (ETS2): 1.32 fold enrichment (6-mer frequency, TF over GST control); binding signal (SPDEF): 1.33 fold enrichment (6-mer frequency, TF over GST control); binding signal (ETV7): 1.31 fold enrichment (6-mer frequency, TF over GST control); binding signal (ELF5): 1.32 fold enrichment (6-mer frequency, TF over GST control); binding signal (ETV3): 1.34 fold enrichment (6-mer frequency, TF over GST control); binding signal (ETV6): 1.4 fold enrichment (6-mer frequency, TF over GST control)

**Q.** With GTAAAC as the sequence, how does the binding signal (ERF) read?
**A.** The binding signal was 1.27 fold enrichment (6-mer frequency, TF over GST control).

**Q.** And the binding signal (ETV3L)?
**A.** The binding signal was 1.18 fold enrichment (6-mer frequency, TF over GST control).

**Q.** What about the binding signal (ETS2) of the same sequence?
**A.** The binding signal was 1.28 fold enrichment (6-mer frequency, TF over GST control).

**Q.** What about the binding signal (SPDEF) of the same sequence?
**A.** The binding signal was 1.17 fold enrichment (6-mer frequency, TF over GST control).

**Q.** And the binding signal (ETV7)?
**A.** Its binding signal is 1.18 fold enrichment (6-mer frequency, TF over GST control).

**Q.** And the binding signal (ELF5)?
**A.** Its binding signal is 1.22 fold enrichment (6-mer frequency, TF over GST control).

**Q.** And the binding signal (ETV3)?
**A.** The binding signal was 1.3 fold enrichment (6-mer frequency, TF over GST control).

**Q.** What about the binding signal (ETV6) of the same sequence?
**A.** The binding signal was 1.21 fold enrichment (6-mer frequency, TF over GST control).

**Q.** With GCTCCA as the sequence, how does the binding signal (ERF) read?
**A.** Its binding signal is 1.26 fold enrichment (6-mer frequency, TF over GST control).

**Q.** What about the binding signal (ETV3L) of the same sequence?
**A.** The binding signal was 1.26 fold enrichment (6-mer frequency, TF over GST control).

**Q.** What about the binding signal (ETS2) of the same sequence?
**A.** The binding signal was 1.21 fold enrichment (6-mer frequency, TF over GST control).

**Q.** And the binding signal (SPDEF)?
**A.** Its binding signal is 1.19 fold enrichment (6-mer frequency, TF over GST control).

**Q.** And the binding signal (ETV7)?
**A.** The binding signal was 1.19 fold enrichment (6-mer frequency, TF over GST control).

**Q.** And the binding signal (ELF5)?
**A.** The binding signal was 1.09 fold enrichment (6-mer frequency, TF over GST control).

**Q.** What about the binding signal (ETV3) of the same sequence?
**A.** The binding signal was 1.14 fold enrichment (6-mer frequency, TF over GST control).

**Q.** What about the binding signal (ETV6) of the same sequence?
**A.** Its binding signal is 1.1 fold enrichment (6-mer frequency, TF over GST control).

**Q.** Which binding signal (ERF) does the source give for ATTTCA here?
**A.** Its binding signal is 1.22 fold enrichment (6-mer frequency, TF over GST control).

**Q.** What about the binding signal (ETV3L) of the same sequence?
**A.** Its binding signal is 1.16 fold enrichment (6-mer frequency, TF over GST control).

**Q.** And the binding signal (ETS2)?
**A.** Its binding signal is 1.22 fold enrichment (6-mer frequency, TF over GST control).

**Q.** What about the binding signal (SPDEF) of the same sequence?
**A.** The binding signal was 1.28 fold enrichment (6-mer frequency, TF over GST control).

**Q.** And the binding signal (ETV7)?
**A.** Its binding signal is 1.13 fold enrichment (6-mer frequency, TF over GST control).

**Q.** And the binding signal (ELF5)?
**A.** The binding signal was 1.25 fold enrichment (6-mer frequency, TF over GST control).

**Q.** What about the binding signal (ETV3) of the same sequence?
**A.** Its binding signal is 1.23 fold enrichment (6-mer frequency, TF over GST control).

**Q.** And the binding signal (ETV6)?
**A.** The binding signal was 1.27 fold enrichment (6-mer frequency, TF over GST control).

**Q.** With ATTCTG as the sequence, how does the binding signal (ERF) read?
**A.** Its binding signal is 1.38 fold enrichment (6-mer frequency, TF over GST control).

**Q.** And the binding signal (ETV3L)?
**A.** Its binding signal is 1.28 fold enrichment (6-mer frequency, TF over GST control).

**Q.** What about the binding signal (ETS2) of the same sequence?
**A.** The binding signal was 1.31 fold enrichment (6-mer frequency, TF over GST control).

**Q.** What about the binding signal (SPDEF) of the same sequence?
**A.** Its binding signal is 1.27 fold enrichment (6-mer frequency, TF over GST control).

**Q.** What about the binding signal (ETV7) of the same sequence?
**A.** The binding signal was 1.23 fold enrichment (6-mer frequency, TF over GST control).

**Q.** What about the binding signal (ELF5) of the same sequence?
**A.** Its binding signal is 1.21 fold enrichment (6-mer frequency, TF over GST control).

**Q.** What about the binding signal (ETV3) of the same sequence?
**A.** The binding signal was 1.26 fold enrichment (6-mer frequency, TF over GST control).

**Q.** And the binding signal (ETV6)?
**A.** Its binding signal is 1.43 fold enrichment (6-mer frequency, TF over GST control).

**Q.** What does the source list for TGCTTC?
**A.** binding signal (ERF): 1.81 fold enrichment (6-mer frequency, TF over GST control); binding signal (ETV3L): 2.16 fold enrichment (6-mer frequency, TF over GST control); binding signal (ETS2): 2.06 fold enrichment (6-mer frequency, TF over GST control); binding signal (SPDEF): 2.39 fold enrichment (6-mer frequency, TF over GST control); binding signal (ETV7): 2.13 fold enrichment (6-mer frequency, TF over GST control); binding signal (ELF5): 2.66 fold enrichment (6-mer frequency, TF over GST control); binding signal (ETV3): 2.21 fold enrichment (6-mer frequency, TF over GST control); binding signal (ETV6): 2.45 fold enrichment (6-mer frequency, TF over GST control)

**Q.** ATGCCT was tested. Which binding signal (ERF) did it give?
**A.** The binding signal was 1.42 fold enrichment (6-mer frequency, TF over GST control).

**Q.** What about the binding signal (ETV3L) of the same sequence?
**A.** Its binding signal is 1.28 fold enrichment (6-mer frequency, TF over GST control).

**Q.** And the binding signal (ETS2)?
**A.** Its binding signal is 1.43 fold enrichment (6-mer frequency, TF over GST control).

**Q.** And the binding signal (SPDEF)?
**A.** The binding signal was 1.41 fold enrichment (6-mer frequency, TF over GST control).

**Q.** And the binding signal (ETV7)?
**A.** Its binding signal is 1.26 fold enrichment (6-mer frequency, TF over GST control).

**Q.** And the binding signal (ELF5)?
**A.** The binding signal was 1.34 fold enrichment (6-mer frequency, TF over GST control).

**Q.** What about the binding signal (ETV3) of the same sequence?
**A.** The binding signal was 1.4 fold enrichment (6-mer frequency, TF over GST control).

**Q.** And the binding signal (ETV6)?
**A.** The binding signal was 1.29 fold enrichment (6-mer frequency, TF over GST control).

— PMC7862700, “An all-to-all approach to the identification of sequence-specific readers for epigenetic DNA modifications on cytosine”
